Over roughly 8,300 sequences, “log2 fold change of degron read counts, EGFP-low vs EGFP+ sorted cells (limma voom), compound-induced degradation” has its median near -1.1; the highest 2% begin near 3.2. Shown is part of a subset that was picked to be rich in the highest values.
Target: T1, CRBN, Q96SW2
T1 chain: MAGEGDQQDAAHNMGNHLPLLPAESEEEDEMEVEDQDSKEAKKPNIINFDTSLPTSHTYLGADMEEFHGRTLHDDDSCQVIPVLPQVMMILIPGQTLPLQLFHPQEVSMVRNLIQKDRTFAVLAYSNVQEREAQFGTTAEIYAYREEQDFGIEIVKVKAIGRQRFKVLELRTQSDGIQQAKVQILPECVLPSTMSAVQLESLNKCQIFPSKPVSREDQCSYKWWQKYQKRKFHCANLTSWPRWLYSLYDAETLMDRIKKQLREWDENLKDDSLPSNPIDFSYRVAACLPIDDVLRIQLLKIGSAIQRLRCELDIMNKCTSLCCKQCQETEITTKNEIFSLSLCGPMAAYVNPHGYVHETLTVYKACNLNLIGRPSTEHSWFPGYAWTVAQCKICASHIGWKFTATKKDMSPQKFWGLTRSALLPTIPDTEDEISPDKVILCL
Test: log2 fold change of degron read counts, EGFP-low vs EGFP+ sorted cells (limma voom), compound-induced degradation; higher = more compound-induced degradation of the degron-EGFP fusion; degrons are variants of IKZF1/3 zinc finger 2; compound dose not given here
Conditions: Jurkat, 18 h

[1] = compound: compound 19 (5-tert-butyl-thalidomide)
[2] = compound: compound 22 (5-morpholino-thalidomide)
[3] = compound: compound 33 (diphenyl IMiD analogue)
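Further: pooled lentiviral library of zinc finger degron-EGFP fusions in mCherry-positive Jurkat cells, FACS-sorted after compound exposure, with degron abundance counted by next-generation sequencing.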

For LSCEICGFICTQKGNLLRHIKL [46L_47S_49E_50I_52G_53F_54I_55C_67L_, Q9UKT9], which “log2 fold change of degron read counts” value [1] is on record?
The value was 0.617.

And the “log2 fold change of degron read counts” value [2]?
The value was 0.753.

And the “log2 fold change of degron read counts” value [3]?
The value was 0.094.

What about the “log2 fold change of degron read counts” value (compound: thalidomide) of the same sequence?
Its value is 0.23.

Which “log2 fold change of degron read counts” value [1] does the source give for LRCNQCGFDCTQKGNLLRHIKL [46L_47R_49N_50Q_52G_53F_54D_55C_67L_, Q9UKT9] here?
The value was -2.4.

What about the “log2 fold change of degron read counts” value [2] of the same sequence?
Its value is -3.02.

And the “log2 fold change of degron read counts” value [3]?
The value was -2.

And the “log2 fold change of degron read counts” value (compound: thalidomide)?
The value was -2.27.

For FICEICGAVFTQKGNLLRHIKL [46F_47I_49E_50I_52G_53A_54V_55F_67L_, Q9UKT9], which “log2 fold change of degron read counts” value [1] is on record?
Its value is -0.571.

And the “log2 fold change of degron read counts” value [2]?
Its value is 1.25.

What about the “log2 fold change of degron read counts” value [3] of the same sequence?
Its value is 2.53.

What about the “log2 fold change of degron read counts” value (compound: thalidomide) of the same sequence?
Its value is 2.12.

What does the source list for FECEQCGAIFTQKGNLLRHIKL [46F_47E_49E_50Q_52G_53A_54I_55F_67L_, Q9UKT9]?
log2 fold change of degron read counts [1]: -2.86; log2 fold change of degron read counts [2]: -2.97; log2 fold change of degron read counts [3]: -1.26; log2 fold change of degron read counts (compound: thalidomide): -0.499

With LACEICGFECTQKGNLLRHIKL [46L_47A_49E_50I_52G_53F_54E_55C_67L_, Q9UKT9] as the sequence, how does the “log2 fold change of degron read counts” value [1] read?
The value was 0.602.

And the “log2 fold change of degron read counts” value [2]?
The value was -0.739.

What about the “log2 fold change of degron read counts” value [3] of the same sequence?
Its value is -1.36.

What about the “log2 fold change of degron read counts” value (compound: thalidomide) of the same sequence?
The value was -0.804.

FICEICGRMFTQKGNLLRHIKL [46F_47I_49E_50I_52G_53R_54M_55F_67L_, Q9UKT9] was tested. Which “log2 fold change of degron read counts” value [1] did it give?
Its value is -2.48.

And the “log2 fold change of degron read counts” value [2]?
The value was -1.85.

And the “log2 fold change of degron read counts” value [3]?
The value was -0.238.

And the “log2 fold change of degron read counts” value (compound: thalidomide)?
Its value is -0.738.

With FRCPICGATFTQKGNLLRHIKL [46F_47R_49P_50I_52G_53A_54T_55F_67L_, Q9UKT9] as the sequence, how does the “log2 fold change of degron read counts” value [1] read?
Its value is -0.752.

What about the “log2 fold change of degron read counts” value [2] of the same sequence?
The value was -0.483.

What about the “log2 fold change of degron read counts” value [3] of the same sequence?
The value was 1.07.

What about the “log2 fold change of degron read counts” value (compound: thalidomide) of the same sequence?
The value was 1.12.

What does the source list for FKCPICGATFTQKGNLLRHIKL [46F_47K_49P_50I_52G_53A_54T_55F_67L_, Q9UKT9]?
log2 fold change of degron read counts [1]: -1.47; log2 fold change of degron read counts [2]: -2.7; log2 fold change of degron read counts [3]: -2.3; log2 fold change of degron read counts (compound: thalidomide): -1.17

How did the “log2 fold change of degron read counts” value [1] turn out when FVCPICGATFTQKGNLLRHIKL [46F_47V_49P_50I_52G_53A_54T_55F_67L_, Q9UKT9] was run?
The value was -0.613.

What about the “log2 fold change of degron read counts” value [2] of the same sequence?
The value was 1.74.

And the “log2 fold change of degron read counts” value [3]?
Its value is 1.8.

What about the “log2 fold change of degron read counts” value (compound: thalidomide) of the same sequence?
The value was 2.23.

Which “log2 fold change of degron read counts” value [1] does the source give for FGCPICGATFTQKGNLLRHIKL [46F_47G_49P_50I_52G_53A_54T_55F_67L_, Q9UKT9] here?
The value was 3.46.

And the “log2 fold change of degron read counts” value [2]?
Its value is 2.4.

And the “log2 fold change of degron read counts” value [3]?
Its value is 2.17.

What about the “log2 fold change of degron read counts” value (compound: thalidomide) of the same sequence?
Its value is 1.08.

How did the “log2 fold change of degron read counts” value [1] turn out when FICPICGATFTQKGNLLRHIKL [46F_47I_49P_50I_52G_53A_54T_55F_67L_, Q9UKT9] was run?
The value was -1.06.

What about the “log2 fold change of degron read counts” value [2] of the same sequence?
The value was 1.53.

And the “log2 fold change of degron read counts” value [3]?
The value was 1.48.

What about the “log2 fold change of degron read counts” value (compound: thalidomide) of the same sequence?
The value was 1.86.

How did the “log2 fold change of degron read counts” value [1] turn out when FACPICGATFTQKGNLLRHIKL [46F_47A_49P_50I_52G_53A_54T_55F_67L_, Q9UKT9] was run?
Its value is 3.39.

What about the “log2 fold change of degron read counts” value [2] of the same sequence?
Its value is 1.82.

And the “log2 fold change of degron read counts” value [3]?
The value was 1.17.

And the “log2 fold change of degron read counts” value (compound: thalidomide)?
Its value is 0.639.

Which results are given for FFCPICGATFTQKGNLLRHIKL [46F_47F_49P_50I_52G_53A_54T_55F_67L_, Q9UKT9]?
log2 fold change of degron read counts [1]: 2.81; log2 fold change of degron read counts [2]: 3.61; log2 fold change of degron read counts [3]: 1.65; log2 fold change of degron read counts (compound: thalidomide): 1.35

With FQCPICGATFTQKGNLLRHIKL [46F_47Q_49P_50I_52G_53A_54T_55F_67L_, Q9UKT9] as the sequence, how does the “log2 fold change of degron read counts” value [1] read?
Its value is 0.717.

And the “log2 fold change of degron read counts” value [2]?
The value was 2.74.

And the “log2 fold change of degron read counts” value [3]?
Its value is 2.33.

And the “log2 fold change of degron read counts” value (compound: thalidomide)?
Its value is 3.56.

Which “log2 fold change of degron read counts” value [1] does the source give for FCCPICGATFTQKGNLLRHIKL [46F_47C_49P_50I_52G_53A_54T_55F_67L_, Q9UKT9] here?
Its value is 1.51.

What about the “log2 fold change of degron read counts” value [2] of the same sequence?
Its value is 1.82.

And the “log2 fold change of degron read counts” value [3]?
The value was 2.36.

And the “log2 fold change of degron read counts” value (compound: thalidomide)?
Its value is 2.09.

Which results are given for FSCPICGATFTQKGNLLRHIKL [46F_47S_49P_50I_52G_53A_54T_55F_67L_, Q9UKT9]?
log2 fold change of degron read counts [1]: 2.78; log2 fold change of degron read counts [2]: 2.14; log2 fold change of degron read counts [3]: 2.34; log2 fold change of degron read counts (compound: thalidomide): 1.5

FMCPICGATFTQKGNLLRHIKL [46F_47M_49P_50I_52G_53A_54T_55F_67L_, Q9UKT9] was tested. Which “log2 fold change of degron read counts” value [1] did it give?
The value was -1.31.

And the “log2 fold change of degron read counts” value [2]?
Its value is 0.0387.

And the “log2 fold change of degron read counts” value [3]?
The value was 2.08.

What about the “log2 fold change of degron read counts” value (compound: thalidomide) of the same sequence?
The value was 1.34.

What does the source list for FNCPICGATFTQKGNLLRHIKL [46F_47N_49P_50I_52G_53A_54T_55F_67L_, Q9UKT9]?
log2 fold change of degron read counts [1]: 1.88; log2 fold change of degron read counts [2]: 0.692; log2 fold change of degron read counts [3]: 1.59; log2 fold change of degron read counts (compound: thalidomide): 0.652
